# Measurements as given in PubChem BioAssay AID2006 (Sanford-Burnham Center for Chemical Genomics, 2009).
# Screen size: about 290,000 compounds; about 1,000 (0.34%) were called active. Only a selection was taken, and actives are over-represented in it overall. Values without a mark were called inactive. No stated cut-off is given here; in the data, active means inhibition above about 50% (passing the limit was not always enough); inconclusive means no clear call, values can overlap the other calls.
# Target: SUMO-conjugating enzyme UBC9 (Homo sapiens) (UniProt P63279)
# Sequence (P63279 whole entry, looked up): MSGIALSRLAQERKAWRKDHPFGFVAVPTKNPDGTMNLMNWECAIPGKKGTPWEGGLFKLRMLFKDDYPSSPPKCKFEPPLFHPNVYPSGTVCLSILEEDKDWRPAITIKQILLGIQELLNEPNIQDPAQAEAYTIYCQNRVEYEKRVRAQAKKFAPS
# Experiment: blockers of SAE1/SAE2–UBC9 SUMO transfer – biochemical, HTRF, uHTS, primary screen (AID 2006)
# Details: HTRF SUMOylation assay, SAE1/SAE2 + UBC9, in vitro; at 35 µM; hits give high values
row,SMILES,inhibition
1,Cc1cccc(N2C(=O)NC(=O)/C(=C\c3cnn(-c4ccccc4)c3)C2=O)c1,-3.4%
2,CC(c1ccccc1)(c1ccccc1)c1ccncc1,4.4%
3,O=C1NC(=O)N(c2ccccc2)C(=O)/C1=C/c1ccc([N+](=O)[O-])s1,51.6% (active)
4,COc1cccc(N2C(=O)NC(=O)/C(=C\c3ccc([N+](=O)[O-])s3)C2=O)c1,41.7%
5,CC1CCC(N(C)C2CCN(C)CC2)CC1 (stereo not given),9.4%
